Screening results: PubChem, National Center for Advancing Translational Sciences (NCATS)
TDP1 cell noCPT – qHTS for Inhibitors of human tyrosyl-DNA phosphodiesterase 1 (TDP1): qHTS in cells in absence of CPT; 420,000 compounds, 15% hits; DT40 Tdp1-/- hTDP1 cells, no CPT, ATP luminescence, 48 h; Potency, µM (doses to about 46.2 µM), inactives show at the highest dose activity change, negative = growth inhibition, hits mostly inhibitors; AID 686978, 2013; note: % is set by controls: 0 for no effect and ±100 for the full control effect; nearly all actives have a fitted effect of over 55% in size
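Readout: luminescence from CellTiter-Glo after 30 min in the dark at RT. Cells: DT40 Tdp1-/- with stable hTDP1, 400/well. Exposure: compounds alone, ≥48 hr, 37 °C.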
TDP1 cell CPT – DT40-hTDP1 cell growth loss with CPT; chicken DT40 Tdp1-/-;hTDP1 cells + 20 nM CPT, ATP luminescence, 48 h; Potency, µM (highest dose often 46.2 µM), for the others: top-dose activity change, negative = growth inhibition, actives largely listed as inhibitors; 420,000 compounds, 12% hits; AID 686979; note: % is set by controls: 0 for no effect and ±100 for the full control effect; nearly all actives have a fitted effect of over 55% in size
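Chicken DT40 Tdp1-/- cells stably complemented with human TDP1 were seeded at 400 cells/well in medium containing 20 nM camptothecin, exposed to pin-transferred compounds, and grown at 37 °C for at least 48 hr. Viability was read as ATP luminescence.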
ATXN viability – reduces viability in counter-screen for ATXN expression inhibitors | S2 cells (HEK-293 line with an ATXN2-luciferase reporter) viability, CellTiter-Fluor protease fluorescence, 24 h | Potency, µM (titrated, usually from 56.7 µM), most hits filed as cytotoxic | 400,000 compounds, 0.49% hits; note: nearly all actives have a fitted effect of over 40% in size
HepG2 tox – kills HepG2 cells in TGF-b inhibitor counter-screen. HepG2 CAGA-GFP viability, ATP luminescence, 18 h. Potency, µM (doses to about 46.1 µM), for the others: top-dose activity change, negative = cytotoxicity, most hits filed as cytotoxic. 410,000 compounds, 0.76% hits. AID 588856
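CellTiter-Glo luminescence gave cytotoxicity after 18 hours at 37 degrees C. The cells were HepG2 CAGA-GFP in 1% FBS DMEM, stimulated with 500 pg/mL TGF-beta after compound addition. %Activity was normalised to no-cell wells (complete cell-killing) and DMSO (no toxicity), and curves were fitted and classified.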
ATXN2 expr inh – reduces ATXN2 reporter expression in HEK-293 cells | HEK-293 ATXN2-luciferase reporter, luminescence, 24 h | Potency, µM (titrated, usually from 57 µM), without a hit: at the highest dose activity change, negative = inhibition, most hits filed as inhibitors | 360,000 compounds, 0.72% hits | AID 1745845; note: % is set by controls: 0 for no effect and ±100 for the full control effect; nearly all actives have a fitted effect of over 55% in size
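qHTS (up to 57 uM final) was run with 24 h compound exposure of reporter cells at 37 °C. Each well was multiplexed: SteadyGlo luminescence measured ATXN2-luciferase expression after a fluorogenic Gly-Phe-AFC viability readout (25 uM final).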
TGFb SMAD3 inh – inhibitors of TGF-b signaling; AID 588855; HepG2 CAGA-GFP TGF-b/SMAD3 reporter, GFP fluorescence, 18 h; TGF-beta stimulated, 500 pg/mL final; 410,000 compounds, 1.2% hits; Potency, µM (titrated, usually from 46.1 µM), without a hit: at the highest dose activity, negative = inhibition, usual class: inhibitors; note: % is set by controls: 0 for no effect and ±100 for the full control effect; nearly all actives have a fitted effect of over 65% in size
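HEPG2 CAGA-GFP cells (1000/well, DMEM with 1% FBS) were pre-incubated 2 h at 37 degrees C, given compound by pin tool, then stimulated with TGF-beta at 500 pg/mL final for 18 h before per-cell GFP fluorescence imaging.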
Numbers without * were called inactive; i = inactive; ? = inconclusive; . = no result shown; [ ] = remark or other dose. This is a sample that favours compounds with a hit; in the whole collection about 17% have one here. Calls come from the whole dose curve; as a rule, active = well fitted curve in the direction sought with a large enough effect; inconclusive = small, poorly fitted or top-dose-only effect, or another doubt; inactive = no such curve, though single readings can be large; an effect the other way counts as inactive or inconclusive. Potency is the fitted concentration of half-maximal effect.

SMILES	TDP1 cell noCPT	TDP1 cell CPT	ATXN viability	HepG2 tox	ATXN2 expr inh	TGFb SMAD3 inh
O=C1C=C(c2ccc(C(=O)O)c(Cl)c2)C[C@@H](c2ccc3c(c2)OCO3)C1	-9.8%	-12.3%	i	9.2%	26.9%	?
CCCc1cc(-c2nc(-c3ccc(Cl)cc3)cs2)ccn1	18.4µM*	18.4µM*	i	-59.1%	1.6%	-29.5%
CCCCC[C@@H](C)N1C[C@@H](COCc2ccccc2)Oc2cc(N3CC[C@@H](N(C)C)C3)ccc2S1(=O)=O	23.1µM*	20.6µM*	28.2µM*	.	?	.
CC1CN(S(=O)(=O)c2cccc(C(=O)Nc3ccccc3N3CCCCC3)c2)CC(C)O1 (stereo unspecified)	13µM*	16.4µM*	i	-3.4%	-14.5%	-19.8%
O=C(CN1C(=O)c2ccc([N+](=O)[O-])cc2C1=O)Nc1ccccc1N1CCCC1	-14.9%	6.3%	i	2.1%	-5.9%	?
COc1ccc(NC(=O)c2c(C)nn(Cc3ccccc3)c2Cl)cc1S(=O)(=O)N1CCOCC1	-27.4%	-29.7%	?	-11.9%	-8.3%	-27.2%
COc1ccc(C(=O)Nc2nc(-c3ccccn3)cs2)cc1S(=O)(=O)N1CCOCC1	5.17µM*	13µM*	i	-45.0%	.	-24.7%
COc1cccc(NC(=O)COc2ncnc3sc(C)c(C)c23)c1	-8.0%	10.3%	i	-15.0%	1.6%	5.5%
COc1cccc(/C=C(\C(=O)O)c2ccccc2)c1	-2.5%	4.3%	?	-14.2%	-30.8%	-28.3%
CN(CCO)c1ccc2c(c1)OC[C@@H](Cc1ccccc1)NS2(=O)=O	-22.2%	-8.7%	i	.	0.4%	.
CC(C)c1ccc(S(=O)(=O)c2cc3cc(Br)ccc3oc2=O)cc1	?	-14.8%	i	5.1%	20µM*	-19.6%
COc1ccc(-c2cc(C(=O)NCCc3ccc(OC)c(OC)c3)c3ccccc3n2)cc1	11.6µM*	18.4µM*	.	-26.8%	.	-20.8%
O=C(Nc1c(F)cc(F)cc1Br)c1cc(S(=O)(=O)N2CCN(c3ccccn3)CC2)ccc1F	25.9µM*	?	i	-17.1%	.	?
Cc1ccc(NC(=O)/C=C/c2ccco2)nc1	0.0058µM*	0.013µM*	i	-2.9%	33.8%	-12.0%
Cc1cc(-c2ccc(C(C)C)c(S(=O)(=O)N3CC(=O)Nc4ccccc43)c2)on1	-0.8%	-26.9%	i	-8.8%	-15.2%	-11.3%
CCOC(=O)C1=CN(Cc2cccc(-c3cccnc3)c2)S(=O)(=O)N(C)C1C (stereo unspecified)	13µM*	?	i	-12.3%	-14.8%	4.6%
COc1cc(/C=C(/C#N)c2ccccc2F)ccc1OCc1ccccc1	18.4µM*	16.4µM*	i	-13.9%	7.8%	4.0%
CC(=O)N(CC(O)CN(C(C)=O)c1c(I)c(C(=O)NCC(O)CO)c(I)c(C(=O)NCC(O)CO)c1I)c1c(I)c(C(=O)NCC(O)CO)c(I)c(C(=O)NCC(O)CO)c1I (stereo unspecified)	-9.3%[21.1 µM]	-7.0%[21.1 µM]	i	.	2.7%	.
CC(CC(=O)NCc1ccc(Cl)cc1)S(=O)(=O)c1ccc2c(c1)NC(=O)CO2 (stereo unspecified)	-3.5%	-5.6%	i	-14.1%	-22.3%	-1.5%
C[C@@H](c1ccccc1)N1C[C@@H](COCc2ccccc2)Oc2cc(N3CCC[C@@H]3CO)ccc2S1(=O)=O	?	?	i	.	-9.1%	.
C=CC(=O)Nc1cccc(Nc2nc(N[C@H]3CC[C@H](N(C)C)CC3)nc3c2ncn3C(C)C)c1	0.206µM*	0.146µM*	2µM*	-3.8%	1µM*	0.708µM*
CCc1c(C)nc(N2CCN(c3cccc(OC)c3)CC2)[nH]c1=O	?	?	i	0.5%	.	-4.4%
Cc1c[nH]c(=O)n(CCCN2CCN(c3ccccc3OCC(F)(F)F)CC2)c1=O	?	-8.9%	.	.	.	.
Cc1ccc(-c2nc(-c3cccs3)c(-c3cccs3)[nH]2)cc1	11.6µM*	14.6µM*	.	-37.3%	.	0.0%
O=c1cc(N2CCOCC2)oc2c(-c3ccccc3)cccc12	7.31µM*	8.2µM*	.	.	33.7%	.
SMILES	TDP1 cell noCPT	TDP1 cell CPT	ATXN viability	HepG2 tox	ATXN2 expr inh	TGFb SMAD3 inh
CCCC(C)NC(=S)Nc1cc(C)cc(C)c1 (stereo unspecified)	-1.1%	2.9%	i	-62.9%	-8.2%	-0.4%
Cc1ccc2c(c1)N(C(=O)CSc1nncn1C)C(C)(C)c1ssc(=S)c1-2	?	25.9µM*	?	-0.3%	-30.4%	9.9%
Cc1ccc(SCC(=O)Nc2cccc(-c3nc4cc(Cl)ccc4o3)c2C)cc1	?	?	i	6.7%	43.3%	1.7%
COc1cc(/C=N/N=C(N)N)ccc1OCc1ccccc1Cl	14.6µM*	?	?	-102.0%	?	?
COc1ccccc1N(C)S(=O)(=O)c1ccc(C(=O)OCC(=O)Nc2ccccc2F)cc1	8.4%	-4.7%	i	7.0%	-5.2%	-16.0%
O=C(/C=C/c1ccccc1[N+](=O)[O-])N1CCN(c2ccc(F)cc2)CC1	-12.7%	-18.6%	i	1.5%	-7.9%	12.2%
Cc1cc(C)n(-c2ccc(C(=O)N3CCC(CO)(Cc4ccccc4)CC3)cc2)n1	?	16.4µM*	.	-3.5%	36.8%	?
Cc1ccccc1CSc1nnc2[nH]c(=O)cc(-c3ccccc3)n12	-2.6%	8.2%	.	0.0%	.	-6.3%
COc1ccccc1N1CCN(C(=O)C2CCN(S(=O)(=O)c3cccc4nonc34)CC2)CC1	?	?	i	-20.3%	-7.3%	-2.0%
COc1cc(NS(=O)(=O)c2ccc(-n3cccn3)cc2)cc(OC)c1	11.6µM*	13µM*	i	-27.7%	.	-16.9%
Cc1ccc(S(=O)(=O)N(C)CC(=O)Nc2nc3ccccc3s2)cc1	20.6µM*	16.4µM*	i	-31.4%	-8.6%	-18.2%
O=[N+]([O-])c1cccc(-c2nc(-c3cccs3)c(-c3cccs3)[nH]2)c1	20.6µM*	20.6µM*	i	-36.3%	-13.3%	0.0%
